Results taken from PubChem BioAssay (NCATS).
Records with an inconclusive call do not appear. A number with no mark means an inactive call. Active and inactive are the calls of the source. Calls follow the shape of the dose curve; as a rule, active = well fitted inhibition curve with a large enough effect; inconclusive = small, poorly fitted or top-dose-only effect; inactive = flat fitted curve, though single readings scatter.

The molecules below were run on astro (assay: Drug repurposing screens with cells derived from glioblastoma tumor samples (AID 1345199; also: nearly all actives have a fitted effect of over 40% in size)). Settings: viability, ATP luminescence, 48 h; series mostly up to 45.9 µM; activity, negative = cell killing: at the top concentration.
How it was run: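 Four patient lines of CD133+ GBM neurospheres were screened at several concentrations; hits were retested in those lines plus three slower-growing GBM lines, using 48-hour treatment and ATP-based viability.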
% is scaled to controls: 0 for no effect and ±100 for the full control effect; potency is read from the fitted curve at half-maximal effect.

| SMILES | Potency | activity, negative = cell killing |
| --- | --- | --- |
| [Cl-].[Cl-].[Hg+2] | 7940 nM (active) |  |
| C[C@H]1CC[C@]2(NC1)O[C@H]1C[C@H]3[C@@H]4CC[C@H]5C[C@@H](O[C@@H]6O[C@H](CO)[C@H](O[C@@H]7O[C@H](CO)[C@@H](O)[C@H](O[C@@H]8OC[C@@H](O)[C@H](O)[C@H]8O)[C@H]7O[C@@H]7O[C@H](CO)[C@@H](O)[C@H](O)[C@H]7O)[C@H](O)[C@H]6O)CC[C@]5(C)[C@H]4CC[C@]3(C)[C@H]1[C@@H]2C | 3160 nM (active) |  |
| COc1ccc2c3c1O[C@H]1C(=O)CC[C@H]4[C@@H](C2)N(C)CC[C@]314 |  | -5.75% |
| C[C@]12CCC(=O)C=C1C=C[C@@H]1[C@@H]2CC[C@@]2(C)[C@H]1CC[C@@]2(O)CCC(=O)O |  | -11.8% [at 21.2 µM] |
| O=C1CN=C(c2ccccc2)c2cc(Cl)ccc2N1CC1CC1 |  | -20% |
| CCNC1(c2cccs2)CCCCC1=O (stereo not given) |  | -16.5% [at 21.2 µM] |
| CNC(=O)Oc1ccccc1C(=O)Nc1ccccc1 | 22400 nM (active) |  |
| CN1C2CCC1CC(OC(c1ccccc1)c1ccc(Cl)cc1)C2 (stereo not given) | 17800 nM (active) |  |
| CC(=O)O[C@H]1C[C@H](O[C@H]2[C@@H](O)C[C@H](O[C@H]3[C@@H](O)C[C@H](OC4CC[C@@]5(C)[C@H](CC[C@@H]6[C@@H]5CC[C@]5(C)[C@@H](C7=CC(=O)OC7)CC[C@]65O)C4)O[C@@H]3C)O[C@@H]2C)O[C@H](C)[C@H]1O[C@@H]1O[C@H](CO)[C@@H](O)[C@H](O)[C@H]1O (stereo not given in full) | 251 nM (active) |  |
| [H+].[H+].[Hg+2].[O-]B([O-])[O-].[c-]1ccccc1 | 2820 nM (active) |  |
| CC(=O)Oc1ccc2c3c1O[C@H]1[C@@H](OC(C)=O)C=C[C@H]4[C@@H](C2)N(C)CC[C@@]341 | inactive |  |
| ClC(Cl)(Cl)Cl |  | 6.62% |
| COC(COC(N)=O)C1=C(N2CC2)C(=O)C(C)=C(N2CC2)C1=O (stereo not given) | 2240 nM (active) |  |
| CCN(CC)CCO[C@H]1CC[C@@]2(C)C(=CC[C@@H]3[C@@H]2CC[C@]2(C)C(=O)CC[C@@H]32)C1 |  | -19.8% |
| CCOC(=O)c1ccccc1C(=O)OCC |  | -5.8% |
| CO[C@H]1[C@@H](O)C[C@H](O[C@H]2[C@@H](O)C[C@H](O[C@H]3[C@@H](O)C[C@H](O[C@H]4CC[C@@]5(C)[C@H](CC[C@@H]6[C@@H]5C[C@@H](O)[C@]5(C)[C@@H](C7=CC(=O)OC7)CC[C@]65O)C4)O[C@@H]3C)O[C@@H]2C)O[C@@H]1C | 282 nM (active) |  |
| O=C(C[C@@H]1NCCC[C@H]1O)Cn1cnc2cc(Br)c(Cl)cc2c1=O |  | -23.8% |
| CCC1(C)CC(=O)NC(=O)C1 |  | -13.4% [at 21.2 µM] |
| O=c1c2ccccc2[se]n1-c1ccccc1 | 22400 nM (active) |  |
| Cc1cc(C)cc(C(=O)OC2C[C@H]3CC[C@@H](C2)N3C)c1 (stereo not given in full) |  | -6.66% |
| CC(=O)O[C@H]1C[C@H](O[C@H]2[C@@H](O)C[C@H](O[C@H]3[C@@H](O)C[C@H](O[C@H]4CC[C@@]5(C)[C@H](CC[C@@H]6[C@@H]5C[C@@H](O)[C@]5(C)[C@@H](C7=CC(=O)OC7)CC[C@]65O)C4)O[C@@H]3C)O[C@@H]2C)O[C@H](C)[C@H]1O[C@@H]1O[C@H](CO)[C@@H](O)[C@H](O)[C@H]1O | 282 nM (active) |  |
| C[C@@H](Cc1ccccc1)NCCC(c1ccccc1)c1ccccc1 |  | -9.75% [at 21.2 µM] |
| O=C1C=C2C=C[C@@H]3C[C@@]2(O1)[C@H]1CCCCN31 | 17800 nM (active) |  |
| C[C@]12CC[C@H](O)C[C@H]1CC[C@@H]1[C@@H]2CC[C@]2(C)[C@@H](c3ccc(=O)oc3)C[C@H]3O[C@]132 | 1580 nM (active) |  |
| O=C1CCO1 |  | -15.5% |
